Data reported in the supplement of paper PMC3334620.
In all, about 33,000 sequences were measured (“E-score (-0.5 to 0.5)”: median about -8e-05, highest 2% from about 0.23 on). This excerpt belongs to a sample that is enriched for the highest values.

The sequences below were run against T1, Nrg2 (UniProt P38082) (assay: PBM E-score (8-mer binding enrichment) (E-score (-0.5 to 0.5)); higher = stronger / more preferred TF binding). Details: protein concentration: 100 nM; construct: GST-full length.
T1 sequence: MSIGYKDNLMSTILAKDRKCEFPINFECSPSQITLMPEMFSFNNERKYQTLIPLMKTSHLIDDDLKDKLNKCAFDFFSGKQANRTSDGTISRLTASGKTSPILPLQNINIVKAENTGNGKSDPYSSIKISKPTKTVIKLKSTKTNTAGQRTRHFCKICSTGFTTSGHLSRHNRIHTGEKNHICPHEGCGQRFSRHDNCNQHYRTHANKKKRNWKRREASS
Experimental: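 Universal 'all 10-mer' protein binding microarrays (Agilent AMADID 015681) probed with GST-tagged S. cerevisiae TFs (full-length or DBD) made by in vitro transcription/translation (PURExpress), about 100-200 nM. Bound TF was detected with fluorescent anti-GST. Each ungapped 8-mer (which stands for itself and its reverse complement) is scored by the PBM enrichment score (E-score), a modified Wilcoxon-Mann-Whitney statistic from -0.5 to +0.5, computed with the Universal PBM Analysis Suite. Scale: above 0.35 generally sequence-specific binding.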

Sequence	PBM E-score
GCCGAAAC	-0.0148
CTACAGGC	-0.0785
AATTGTGA	0.116
CCCGAAAA	0.129
CCAGGGTA	0.304
TGTTTGAA	-0.00474
GCTGCCAC	-0.138
AGGGACCC	0.337
TCGGAACA	0.313
AGAGCCCC	-0.139
CTATATTC	0.0669
AAGAAGCC	0.162
CGAAGTTC	0.0952
GCGACAGA	0.238
ACCTCACT	-0.0963
AGAACAAA	0.208
ATTTCGAG	0.14
GATACTGA	0.0997
ATGGGTCC	0.0519
ATAGGAAC	-0.0698
AGGGTCTG	0.216
AAGGGCAT	-0.139
AATCTCAA	0.124
ACTGAACC	-0.111
ATTGCGCA	0.143

Sequence	PBM E-score
TCCTAGGA	-0.0933
ACGCGGAA	-0.0174
AGGGTACA	0.181
AGCCTGCA	0.0137
TATCCACA	0.131
ATAACTAA	0.0389
CATCTTAG	0.0135
ACCTGAGC	0.0385
CACCTCTC	-0.0403
CGTTTGAA	0.00719
AACGAAAC	0.117
GTATATTA	0.107
CGACCAAA	0.222
AAAGGTCC	0.0985
ATATGACA	0.244
AAAGGAGG	-0.252
ATATGGAC	0.0806
CCTGACTA	0.172
CCCGCATA	0.168
AAGGTGCG	-0.0555
GTATGGCA	0.0816
CAATGCGC	0.145
CTAACTAA	-0.0143
ACCTATAT	0.236
GGCGAGCC	-0.0861

Sequence	PBM E-score
TAGGACAA	0.049
ATTCGAAC	0.155
CCCAACTA	0.174
GCCTGAAC	-0.211
AAACCTCC	-0.115
CCTTGCTC	0.0643
ACAAGAGC	0.0831
ATTAACAA	0.179
CCCTGAGG	0.236
CAATGATA	0.128
ATCTCAAG	0.238
GACCCCTA	0.151
ATACCAAT	0.0716
AGTCTGAG	-0.319
CATTAATA	0.155
ATATAACC	0.145
ATTAGTTG	0.256
GTATCATA	0.251
CTTCAGCC	-0.229
CGGTGGCC	0.0203
CTCGGAAA	-0.0457
CGGGAATA	0.0776
CGGCTATA	-0.0676
GAGGTTTA	-0.00946
AAACTGCG	-0.0689

Sequence	PBM E-score
ACTATATC	0.182
GCCTGTAA	-0.225
CAGCCAGC	-0.115
ACCTCGAT	0.147
CTAGGGTC	0.188
CAAAAAAA	0.245
TCGCACGA	-0.00406
AAAGATAG	-0.188
ACAGGGTA	0.349
AATTTATA	0.201
GGTTCACA	0.103
AAATATAC	0.0852
GTAAGCCA	-0.113
ACCTCGCG	0.116
CGTCGAAA	0.075
TACCCCCA	-0.159
ATCCCATA	-0.0872
ATTAGTAA	0.245
ACGTCAGC	0.129
CAGGTAGC	-0.212
ATTATCGC	0.254
AGTGATCA	0.063
AACTTTGT	0.251
AGCTGGCG	-0.158
GCCTGAAA	0.115

Sequence	PBM E-score
ACGCGCGT	0.17
AACATAAG	0.246
CCTCGCGA	0.179
CGGACCTC	-0.0835
AAACCGCA	-0.0776
AACCAGGG	0.176
TGGTTCAA	0.103
GATCCGAA	0.243
GCCTGGTA	0.0618
CGGACCTA	0.0604
CGCAAAGA	0.111
GGTTCAAA	0.0475
ATTATCGG	-0.142
AACAAAGT	0.26
CTATCAAG	0.0817
GCCCTTGA	-0.00607
ATTATTAA	0.238
CGCGCGCA	0.296
CTCGATCC	-0.0858
ATAAATAA	0.237
AACCTCAG	0.072
ATCGCGAT	0.271
CCATGAGC	-0.047
CCACGGGC	-0.139
AATTGGGC	-0.0483

Sequence	PBM E-score
GCTTCTCA	0.00982
AAATATAA	0.161
AACAAGTA	-0.0255
AAACTCCC	-0.0959
GCTCCCAA	-0.0754
AATTCGCC	0.167
ACCCTGAC	0.334
AATAAGAG	0.115
ACCTGACC	-0.197
ACCGCATA	0.0956
ATGCGCGC	0.23
GGGCCCCC	-0.279
GCACCCTA	0.105
CGGATAAC	0.05
ACCAACAA	0.245
AATTCTCC	0.118
ACCCTTGG	0.198
TATATACA	0.207
GAATTCGA	0.0262
AGTACTAC	0.118
ACACTAAA	0.271
AGCATGCA	0.00231
CGAAATCC	0.199
CATCCGAA	0.168
ATAGGACA	-0.118

Sequence	PBM E-score
ACGGACAA	0.233
ATACGCAA	0.232
ATAAATCA	0.0708
ATGACAAC	0.239
CATAAGAA	0.254
GAAAGAAA	0.281
AATTCGCT	0.318
AGGCATCC	-0.161
ATATCTCG	0.0423
GTACTAGA	-0.00429
ATACAATA	0.239
ACTAGCAT	-0.0422
CAGATGGC	-0.107
CCTCTCCA	-0.343
ATATCAAG	0.285
ATCCTTGC	-0.0413
ACTTACCA	0.00217
AGCGGGTC	-0.21
TATTACCA	0.0363
ACTCAAGC	-0.148
CCCCTGGC	0.11
TCCATCGA	-0.021
ATGATGAA	0.31
